Source: PubChem BioAssay (National Center for Advancing Translational Sciences (NCATS))
The list is not random: actives were taken first. Their share in the collection is about 2.3%.
WRN inhibitor: blocks human WRN helicase; AID 651768; Potency, µM (top dose mostly 114 µM), inactives show top-dose activity change, negative = inhibition, most hits filed as inhibitors; WRN helicase unwinding, fluorescent forked duplex, kinetic; 0.46% of 360,000 active; Q14191; note: % is set by controls: 0 for no effect and ±100 for the full control effect; nearly all actives have a fitted effect of over 55% in size
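Enzyme (20 nM final) and test compound sit together 15 min at room temperature before substrate addition. Substrate is a single-forked duplex oligonucleotide (100 nM) labelled with fluorophore and quencher, with 2 mM ATP; helicase unwinding raises red fluorescence, read kinetically.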
Pol eta inh: inhibitors of human DNA polymerase eta. Q9Y253. recombinant Pol eta, fluorescent DNA replication assay. Potency, µM (top dose mostly 114 µM), for inactives: at the highest dose activity change, negative = inhibition, actives largely listed as inhibitors. 1.2% of 390,000 active. AID 588591; note: % is set by controls: 0 for no effect and ±100 for the full control effect
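Pol eta at 10 nM preincubated with compounds 15 min at room temperature; reaction started with fluorescent substrate (50 nM final) and read kinetically at 0 and 10 min.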
POLI inh: inhibitors of human DNA polymerase iota. Pol iota fluorescent replication assay, 10 min. Potency, µM (highest dose often 115 µM), for the others: at the highest dose activity, negative = inhibition, hits mostly inhibitors. 1% of 390,000 active
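Pol iota at 10 nM preincubated 15 min with compounds at room temperature; reaction started with fluorescent substrate, 50 nM final. Fluorescence read kinetically at 0 and 10 min; buffer-only wells as negative control.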
POLK inh: blocks human DNA polymerase kappa activity | 0.53% of 400,000 active | Potency, µM (top dose mostly 107 µM), inactives show top-dose activity, negative = inhibition, usual class: inhibitors | purified Pol kappa, fluorescent DNA synthesis assay, 10 min | AID 588579; note: % is set by controls: 0 for no effect and ±100 for the full control effect
Target sequence (Q9UBT6 whole entry, looked up): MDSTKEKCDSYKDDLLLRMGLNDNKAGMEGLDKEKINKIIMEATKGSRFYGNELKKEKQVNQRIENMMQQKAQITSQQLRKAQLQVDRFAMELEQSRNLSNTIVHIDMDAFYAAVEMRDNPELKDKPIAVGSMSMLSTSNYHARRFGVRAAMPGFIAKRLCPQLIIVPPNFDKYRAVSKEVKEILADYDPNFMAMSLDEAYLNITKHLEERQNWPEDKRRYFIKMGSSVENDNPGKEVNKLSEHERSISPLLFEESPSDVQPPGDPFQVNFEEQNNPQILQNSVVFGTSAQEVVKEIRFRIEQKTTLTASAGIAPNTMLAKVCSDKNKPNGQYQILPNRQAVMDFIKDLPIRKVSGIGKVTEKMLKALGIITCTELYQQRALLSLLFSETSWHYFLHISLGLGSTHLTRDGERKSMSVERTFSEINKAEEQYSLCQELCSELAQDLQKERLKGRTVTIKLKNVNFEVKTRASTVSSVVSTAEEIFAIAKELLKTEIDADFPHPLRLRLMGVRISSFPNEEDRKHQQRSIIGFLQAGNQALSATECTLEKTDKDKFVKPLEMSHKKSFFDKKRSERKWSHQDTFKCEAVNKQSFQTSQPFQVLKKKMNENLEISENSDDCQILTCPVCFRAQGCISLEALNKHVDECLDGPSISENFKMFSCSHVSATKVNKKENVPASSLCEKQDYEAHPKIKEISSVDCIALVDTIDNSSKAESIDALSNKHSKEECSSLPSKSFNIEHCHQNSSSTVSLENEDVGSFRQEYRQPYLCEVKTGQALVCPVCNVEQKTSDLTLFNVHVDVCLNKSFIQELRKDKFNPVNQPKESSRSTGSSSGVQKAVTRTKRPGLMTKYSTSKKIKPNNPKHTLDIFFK
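10 nM Pol kappa was preincubated with compounds for 15 min at room temperature. Reaction started with 50 nM (final) substrate. Fluorescence read kinetically at 0 and 10 min.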
POLB inh: inhibitors of human DNA polymerase beta; P06746; Pol beta primer extension/strand displacement, fluorescence kinetic; Potency, µM (highest dose often 114 µM), for the others: at the top dose activity change, negative = inhibition, actives largely listed as inhibitors; 1.3% of 340,000 active; note: % is set by controls: 0 for no effect and ±100 for the full control effect
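Values derive from four-parameter Hill fits of normalized kinetic data: reads at 0 and 10 min following addition of 50 nM substrate to 10 nM Pol beta preincubated 15 min with compound.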
* marks the source's active call; other numbers are inactive results; u = inconclusive; x = no result shown; ! = a repeat was not active; [ ] = another dose, or the depositor's remark. Calls come from the whole dose curve; as a rule, active = well fitted curve in the direction sought with a large enough effect; inconclusive = small, poorly fitted or top-dose-only effect, or another doubt; inactive = no such curve, though single readings can be large; an effect the other way counts as inactive or inconclusive. Potency is the fitted concentration of half-maximal effect.

SMILES | WRN inhibitor | Pol eta inh | POLI inh | POLK inh | POLB inh
CCCCC(=O)OCC(=O)C1(O)Cc2c(O)c3c(c(O)c2C(OC2CC(NC(=O)C(F)(F)F)C(O)C(C)O2)C1)C(=O)c1c(OC)cccc1C3=O (stereo unspecified) | 7.9µM* | -22% | u | u | x
O=C(Nc1ccc(Cl)cc1)Nc1nnc(-c2ccncc2)s1 | -3% | u | 13% | -3% | -13%
COCCNc1nnc(SCC(=O)Nc2cc(C)on2)s1 | 4% | -5% | 8% | -3% | x
CC(C)C(C)N(Cc1cccc(C(=O)O)c1)C(=O)c1ccc2ccccc2n1 (stereo unspecified) | 8% | -12% | 22µM* | -16% | x
O=C(O)c1ccc(N2C(=O)c3cccc4cccc(c34)C2=O)cc1 | -13% | -16% | 74% | -4% | -1%
O=C1C(=NO)CCc2ccccc21 | u | 18µM* | u | -23% | x
CCOCCCn1c(SCc2nc3sc(C(=O)O)c(C)c3c(=O)[nH]2)nnc1-c1ccc(Cl)cc1 | -21% | -21% | 50% | -5% | -11%
O=C(NNc1ccccc1F)c1cccs1 | x | x | 8% | 7% | x
CN(C)C(=O)COC(=O)c1ccccc1OCC(=O)Nc1ccc(Br)cc1 | x | x | 0% | -6% | x
CC[C@H](C)[C@H](NC(=O)[C@H](CCC(=O)O)NC(=O)[C@H](CO)NC(=O)[C@@H](NC(=O)[C@@H](N)CO)C(C)C)C(=O)N[C@@H](CCC(N)=O)C(=O)N[C@@H](CC(C)C)C(=O)N[C@@H](CCSC)C(=O)N[C@@H](Cc1cnc[nH]1)C(=O)N[C@@H](CC(N)=O)C(=O)N[C@@H](CC(C)C)C(=O)NCC(=O)N[C@@H](CCCCN)C(=O)N[C@@H](Cc1cnc[nH]1)C(=O)N[C@@H](CC(C)C)C(=O)N[C@@H](CC(N)=O)C(=O)N[C@@H](CO)C(=O)N[C@@H](CCSC)C(=O)N[C@@H](CCC(=O)O)C(=O)N[C@@H](CCCNC(=N)N)C(=O)N[C@H](C(=O)N[C@@H](CCC(=O)O)C(=O)N[C@@H](Cc1c[nH]c2ccccc12)C(=O)N[C@@H](CC(C)C)C(=O)N[C@@H](CCCNC(=N)N)C(=O)N[C@@H](CCCCN)C(=O)N[C@@H](CCCCN)C(=O)N[C@@H](CC(C)C)C(=O)N[C@@H](CCC(N)=O)C(=O)N[C@@H](CC(=O)O)C(=O)N[C@H](C(=O)N[C@@H](Cc1cnc[nH]1)C(=O)N[C@@H](CC(N)=O)C(=O)N[C@@H](Cc1ccccc1)C(=O)N[C@H](C(=O)N[C@@H](C)C(=O)N[C@@H](CC(C)C)C(=O)NCC(=O)O)C(C)C)C(C)C)C(C)C | x | x | x | -10%[12 µM] | x
C=CCn1c(SC(F)F)nc2scc(-c3ccco3)c2c1=O | -18% | -18% | 9% | -10% | 9%
O=C(NCc1ccco1)c1ccc(S(=O)(=O)N2CCOCC2)cc1 | -10%[57.1 µM] | u | 16µM* | u | 35µM*
Cc1ccc(NC(=O)/C=C/c2ccc(Cl)cc2)c(Br)c1 | x | -1% | -21% | -11%[60.1 µM] | 35%
Cc1cccc(N2CCn3c2nc2c3c(=O)n(CCc3ccccc3)c(=O)n2C)c1 | x | -23% | 19% | -16% | 40µM*
CC(C)(C)[C@@H](O)C(Cc1ccc(Cl)cc1)n1cncn1 (stereo partly specified) | x | x | x | 13%[60.1 µM] | x
Cc1ccc(C)c2c(/C=C/c3ccc(N(C)C)cc3)ccnc12 | x | x | u | -4% | x
O=C(N/N=C/c1ccc(Cl)cc1Cl)c1ccc(-n2cnnn2)cc1 | -1% | -19% | 18% | 1% | x
CCOC(=O)c1c(C)oc2nc(C)nc(NCCCN3CCN(c4cccc(C)c4)C(C)C3)c12 (stereo unspecified) | x | -28% | 89µM* | u | -24%
O=C(O)c1ccc(OC2CSC2)cc1 | -12% | 20µM* | u | -2% | 6%
COc1ccc(-c2cc(=O)c3c(O)c(OC)c(O[C@@H]4OC(COC5OC(C)C(O)C(O)[C@@H]5O)C(O)C(O)C4O)cc3o2)cc1 (stereo partly specified) | x | x | x | -10%[60.1 µM] | x
O=C(Nc1cccc(O)c1)c1ccc2c(c1)C(=O)N(Cc1ccco1)C2=O | -18% | -7% | u | -33% | u
COc1cc2c(cc1OC)C(c1ccc(F)cc1)N(c1ccc(F)cc1)C(=O)C2 (stereo unspecified) | x | -13% | 19% | 8% | 18%
Cc1ccc(S(=O)(=O)NCCCCCC(=O)NC(C)(C)CO)cc1 | -3% | -1% | 12% | -2% | 8%
CNC(=O)c1nnsc1S(=O)c1ccc(Cl)cc1 (stereo unspecified) | 28µM* | -5% | 75% | -7% | 26%
CC(=O)Oc1ccc(Cl)cc1/C=C/c1ccc2ccccc2n1 | -10% | -22% | 77% | -4% | -2%
SMILES | WRN inhibitor | Pol eta inh | POLI inh | POLK inh | POLB inh
COc1ccc(CCn2c3c(c(=O)[nH]c2=S)CN(C)CN3)cc1OC | x | x | -4% | -11% | x
CNC(=S)N/N=C/c1ccc(-c2cccc(C(=O)O)c2)o1 | -20% | -10% | 48% | -24% | -13%
COc1ccc(-c2nnc(SCC(=O)NCc3ccccc3)nc2-c2ccc(OC)c(OC)c2)cc1OC | x | -10% | u | -13%[60.1 µM] | -4%
Cc1ccc(/C=C/C(=O)c2c(C)cc(C)[nH]c2=O)cc1 | -5% | -13% | u | -15% | 3%
CC(=O)Nc1sc2c(c1C#N)CCN(Cc1ccccc1)C2 | 1% | -15% | 59% | -11% | -2%
Cc1cc(C(=O)N/N=C/c2ccc(-c3ccccc3Cl)o2)n[nH]1 | -22% | u | -55% | u | 10µM*
Cc1ccn2c(=O)nc(SCC(=O)OCc3ccccc3)nc2c1 | -27% | 50µM* | 45µM* | u | x
Cn1nnnc1SCC1=C(C(=O)O)N2C(=O)C(NC(=O)C(OC=O)c3ccccc3)C2SC1 (stereo unspecified) | x | x | x | 22µM* | x
Nc1ccc2cc3ccc(N)cc3nc2c1 | x | x | x | 9.5µM* | x
Cc1cccc(N=C2NC(=O)S/C2=C\c2ccco2)c1 | -27% | u | 35µM* | 79µM* | u
NC(=S)N/N=C/c1ccc(-c2ccccc2)o1 | 6% | -16% | 33% | 0% | -2%
O=C(Nc1nc2c(F)cc(F)cc2s1)C1CC(=O)N(Cc2ccco2)C1 (stereo unspecified) | -8%[11.6 µM] | 50µM* | 28µM* | u | 28µM*
CC(C)C[C@@H](NC(=O)[C@H](Cc1ccccc1)NC(=O)c1cnccn1)B(O)O | x | x | x | 5%[19.4 µM] | x
CCN(CC)CCC(c1ccc(N(C)C)cc1)c1c(OC)cc(OC)c2c1OC(=O)CC2c1ccc(OC)cc1 (stereo unspecified) | x | x | 5% | -8% | x
O=C(C[n+]1cc(Br)cc(Br)c1)c1ccc2c(c1)CCCC2 | x | x | 20% | -18% | x
Cc1sc2nc(CSc3nc4ccccc4s3)[nH]c(=O)c2c1C | x | x | x | x | 40µM*
CCOC(=O)c1c(NC(=O)CSc2nnc(-c3ccccc3C)n2C)sc(C(C)=O)c1C | u | 35µM* | 15% | u | 18%
CC(=O)c1cccc(NC(=O)C2CCCN(c3nnc(-n4cccc4)s3)C2)c1 (stereo unspecified) | x | -5% | -1% | -6% | -1%
COc1ccc(CNC(=O)Cn2nc(C)c3nn(-c4ccc(Cl)cc4)c(C)c3c2=O)cc1 | x | -14% | 3% | -3%[60.1 µM] | 22%
CCC(=O)Nc1nnc(Sc2ccc(N(C)C)cc2)s1 | -29% | -4% | u | -9% | 50µM*
Cc1ccc(NC(=O)c2cc(=O)n(Cc3ccccc3)c(=O)[nH]2)cc1C | -3% | -29% | u | 1% | 40µM*
C=C1NC(=O)c2cc(CN(C)c3ccc(C(=O)N[C@@H](CCC(=O)O)C(=O)O)s3)ccc2N1 | x | x | x | -1%[60.1 µM] | x
CCOC(=O)C1=C(C)NC(=O)NC1c1ccc(C)o1 (stereo unspecified) | -20%[57.1 µM] | u | 56µM* | u | 4%
Cc1cccc(-c2noc(CNC(=O)COc3ccccc3C)n2)c1 | 1% | -1% | 32% | -12% | u
CCOC(=O)c1c(S(=O)(=O)NCC(=O)Nc2ccc(F)cc2C)c(C)n(C)c1C | x | 79µM* | 11% | 2%[60.1 µM] | -22%
COc1cccc(CN(C)CC(=O)NC(=O)NCc2ccco2)c1 | -31%[57.1 µM] | 18µM* | 35µM* | u | 16µM*
Cc1cccc(NC(=O)C2CCCN(S(=O)(=O)c3cccc4nonc34)C2)c1C (stereo unspecified) | x | -4% | 12% | 0% | 9%
Cc1ccnc(NS(=O)(=O)c2ccc(NC(=O)C34CC5CC(CC(C5)C3)C4)cc2)n1 | 1% | 10% | 7% | -8% | -1%
